These results are taken from the supplement of paper PMC10037445.

Test [1] has as its system RAW-Dual. Description: IRF Lucia reporter activity, fold change vs agonist alone; cytotoxicity flag (confluency mask): cytotoxic (confluency <70% of control); higher = enhanced IRF activity. The method in brief: (§1)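 Cytotoxic wells were those whose IncuCyte confluency was below 70% of agonist controls in both mask sets. The cells were RAW-Dual macrophages at 50,000 cells/well in DMEM on 384-well plates, dosed with 50 nL of library stock by pin tool, stimulated with a PRR agonist 1 h later, and kept at 37 °C, 5% CO2 for 20 hours. IRF and NF-κB reporter activity, as fold change over agonist-alone wells, came from supernatant read by QuantiLuc luminescence and QuantiBlue absorbance, respectively.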

Test [2] concerns RAW-Dual. As to the kind of experiment: IRF Lucia reporter activity, fold change vs agonist alone; cytotoxicity flag (confluency mask): not cytotoxic; higher = enhanced IRF activity. The gist of the method: as §1
Test [3] deals with RAW-Dual. Description: IRF Lucia reporter activity, fold change vs agonist alone; higher = enhanced IRF activity. The settings on record: agonist: MPLA (TLR4) […]. The method in brief:
as §1

The mark [4] stands for this setting: agonist: 3'3'-cGAMP (STING) 10 ug/mL.
Setting [5] is: library stock concentration (final ~1000-fold dilution): 10 mM, cytotoxicity flag (confluency mask): not cytotoxic.
The mark [6] stands for this setting: library stock concentration (final ~1000-fold dilution): 10 mM, cytotoxicity flag (confluency mask): cytotoxic (confluency <70% of control).

The full ranking holds about 2,900 compounds; the median of “IRF Lucia reporter activity, fold change vs agonist alone” is about 0.9, and the highest 2% start at about 2.8. For the sample, the highest values were picked, then their nearest neighbours and some compounds at random.

Consider `COCCNCCc1cccc(Nc2ncc3c(n2)-c2ccccc2C(c2ccccc2F)C3)c1` (centres undefined) (library stock concentration (final ~1000-fold dilution): 10 mM), for which the “IRF Lucia reporter activity” value in the test on RAW-Dual [1] (setting [4]) was determined as 0.0166; in the test on RAW-Dual [1] (agonist: LPS (TLR4) 0.1 ug/mL), 0.159. For the compound `CN1CCC(c2c(O)cc(O)c3c(=O)cc(-c4ccccc4Cl)oc23)C1CO.Cl` (centres undefined) (library stock concentration (final ~1000-fold dilution): 10 mM), the “IRF Lucia reporter activity” value with RAW-Dual [1] (setting [4]) was 0.00862; in the test with RAW-Dual [1] (agonist: LPS (TLR4) 0.1 ug/mL) it was 0.0242. As for `CN(CC1COCCO1)S(=O)(=O)Nc1ccc2ccc3ncc(-c4cnn(C)c4)cc3c(=O)c2c1` (centres undefined) (library stock concentration (final ~1000-fold dilution): 10 mM), the “IRF Lucia reporter activity” value in the test with RAW-Dual [2] (setting [4]) came out at 0.306; with RAW-Dual [2] (agonist: LPS (TLR4) 0.1 ug/mL), 0.736. In the case of `CN(CC1COCCO1)S(=O)(=O)Nc1ccc2ccc3ncc(-c4cnn(C)c4)cc3c(=O)c2c1` (centres undefined), the “IRF Lucia reporter activity” value with RAW-Dual [3] (setting [5]) is 0.63.

Take `COC(=O)C1=COC(OC2OC(CO)C(O)C(O)C2O)C2C1CC(O)C2C` (centres undefined): in the test on RAW-Dual [3] (setting [5]), the “IRF Lucia reporter activity” value came out at 1.12. As for `COC(=O)C1=COC(OC2OC(CO)C(O)C(O)C2O)C2C1CC(O)C2C` (centres undefined) (library stock concentration (final ~1000-fold dilution): 10 mM), the “IRF Lucia reporter activity” value came to 1.08 in the test with RAW-Dual [2] (setting [4]) and 1.3 with RAW-Dual [2] (agonist: LPS (TLR4) 0.1 ug/mL). Consider `CCCc1cc(C)[nH]c(=O)c1CNC(=O)c1cc(-c2ccc(N3CCN(C)CC3)nc2)nc2c1cnn2C(C)C` (library stock concentration (final ~1000-fold dilution): 10 mM), for which the “IRF Lucia reporter activity” value turned out to be 0.763 with RAW-Dual [2] (setting [4]) and 1.35 with RAW-Dual [2] (agonist: LPS (TLR4) 0.1 ug/mL). For the compound `CCN(C)S(=O)(=O)Nc1ccc(F)c(C(=O)c2c[nH]c3ncc(-c4cnc(C5CC5)nc4)cc23)c1F` (library stock concentration (final ~1000-fold dilution): 10 mM), the entries for the “IRF Lucia reporter activity” value in the test with RAW-Dual [2] (setting [4]) and in the test on RAW-Dual [2] (agonist: LPS (TLR4) 0.1 ug/mL) were 0.0563 and 0.409, respectively. For the compound `Cc1c(-c2ccccc2)oc2c(C(=O)OCCN3CCCCC3)cccc2c1=O.Cl`, in the test with RAW-Dual [3] (library stock concentration (final ~1000-fold dilution): 10 mM water, cytotoxicity flag (confluency mask): not cytotoxic), the “IRF Lucia reporter activity” value was 1.29. Turning to `Cc1c(-c2ccccc2)oc2c(C(=O)OCCN3CCCCC3)cccc2c1=O.Cl` (library stock concentration (final ~1000-fold dilution): 10 mM water), the “IRF Lucia reporter activity” value worked out at 1.09 with RAW-Dual [2] (setting [4]) and 0.892 in the test with RAW-Dual [2] (agonist: LPS (TLR4) 0.1 ug/mL).

Turning to `Cc1ccc2c(=O)c3cccc(CC(=O)O)c3oc2c1C` (library stock concentration (final ~1000-fold dilution): 10 mM), the “IRF Lucia reporter activity” value in the test on RAW-Dual [2] (setting [4]) was 1.08; in the test with RAW-Dual [2] (agonist: LPS (TLR4) 0.1 ug/mL), 6.08. Take `Cc1ccc2c(=O)c3cccc(CC(=O)O)c3oc2c1C`: the “IRF Lucia reporter activity” value in the test with RAW-Dual [3] (setting [5]) was 0.965. For the compound `CCC(=O)N1CCC(Nc2ncnc3c2CN(c2cnc(OC)c(C(F)(F)F)c2)CC3)C1` (centres undefined) (library stock concentration (final ~1000-fold dilution): 10 mM), the entries for the “IRF Lucia reporter activity” value in the test with RAW-Dual [2] (setting [4]) and with RAW-Dual [2] (agonist: LPS (TLR4) 0.1 ug/mL) were 0.908 and 0.847, respectively. As for `CCC1(O)C(=O)OCc2c1cc1n(c2=O)Cc2cc3cc(O)ccc3nc2-1` (centres undefined) (library stock concentration (final ~1000-fold dilution): 10 mM), the “IRF Lucia reporter activity” value in the test on RAW-Dual [2] (setting [4]) came out at 0.975; with RAW-Dual [2] (agonist: LPS (TLR4) 0.1 ug/mL) it was 0.604; with RAW-Dual [1] (setting [4]), 2.36; in the test on RAW-Dual [1] (agonist: LPS (TLR4) 0.1 ug/mL), 1.76. `CCc1c2c(nc3ccc(OC(=O)N4CCC(N5CCCCC5)CC4)cc13)-c1cc3c(c(=O)n1C2)COC(=O)C3(O)CC.Cl.O.O.O` (centres undefined): the “IRF Lucia reporter activity” value in the test with RAW-Dual [3] (setting [5]) is 1.15. With `CCC1(O)C(=O)OCc2c1cc1n(c2=O)Cc2cc3c(CN(C)C)c(O)ccc3nc2-1.Cl` (centres undefined) (library stock concentration (final ~1000-fold dilution): 10 mM), the “IRF Lucia reporter activity” value in the test with RAW-Dual [1] (setting [4]) was determined as 2.13; in the test on RAW-Dual [1] (agonist: LPS (TLR4) 0.1 ug/mL), 2.49. Turning to `CCC1(O)C(=O)OCc2c1cc1n(c2=O)Cc2cc3cc(O)ccc3nc2-1` (centres undefined), the figures for the “IRF Lucia reporter activity” value with RAW-Dual [3] (setting [6]) and in the test with RAW-Dual [3] (setting [5]) were 2.58 and 1.03, respectively. For `CCc1c2c(nc3ccc(O)cc13)-c1cc3c(c(=O)n1C2)COC(=O)C3(O)CC` (centres undefined) (library stock concentration (final ~1000-fold dilution): 10 mM), the “IRF Lucia reporter activity” value in the test on RAW-Dual [2] (setting [4]) stood at 1.24; with RAW-Dual [2] (agonist: LPS (TLR4) 0.1 ug/mL), 1.29. Regarding `CCC1(O)C(=O)OCc2c1cc1n(c2=O)Cc2cc3c(CN(C)C)c(O)ccc3nc2-1.Cl` (centres undefined), in the test on RAW-Dual [3] (setting [6]), the “IRF Lucia reporter activity” value was determined as 3.1. As to `CCC1(O)C(=O)OCc2c1cc1n(c2=O)Cc2cc3c(CN(C)C)c(O)ccc3nc2-1` (centres undefined) (library stock concentration (final ~1000-fold dilution): 10 mM), the figures for the “IRF Lucia reporter activity” value with RAW-Dual [2] (setting [4]) and with RAW-Dual [2] (agonist: LPS (TLR4) 0.1 ug/mL) were 2.77 and 3.25, respectively. Regarding `CCc1c2c(nc3ccc(OC(=O)N4CCC(N5CCCCC5)CC4)cc13)-c1cc3c(c(=O)n1C2)COC(=O)C3(O)CC.Cl.O.O.O` (centres undefined) (library stock concentration (final ~1000-fold dilution): 10 mM), the “IRF Lucia reporter activity” value in the test on RAW-Dual [2] (setting [4]) was determined as 0.87; with RAW-Dual [2] (agonist: LPS (TLR4) 0.1 ug/mL), 1.1. As for `CCc1c2c(nc3ccc(O)cc13)-c1cc3c(c(=O)n1C2)COC(=O)C3(O)CC` (centres undefined), the “IRF Lucia reporter activity” value with RAW-Dual [3] (setting [5]) came out at 1.65.
